From PubChem BioAssay
PLK1 PBD block: inhibitors of human PLK1 polo-box domain binding; Plk1 PBD binding of FITC phosphopeptide, fluorescence polarization; Potency, µM, for inactives: max response, negative = inhibition, most hits filed as inhibitors; 2.8% of 360,000 active; AID 720504; also: potency is read from the fitted curve at half-maximal effect; series mostly up to about 57 µM; % is scaled to controls: 0 for no effect and ±100 for the full control effect; nearly all actives have a fitted effect of over 65% in size
Target sequence (P53350 whole entry, looked up, the tested form may be a part): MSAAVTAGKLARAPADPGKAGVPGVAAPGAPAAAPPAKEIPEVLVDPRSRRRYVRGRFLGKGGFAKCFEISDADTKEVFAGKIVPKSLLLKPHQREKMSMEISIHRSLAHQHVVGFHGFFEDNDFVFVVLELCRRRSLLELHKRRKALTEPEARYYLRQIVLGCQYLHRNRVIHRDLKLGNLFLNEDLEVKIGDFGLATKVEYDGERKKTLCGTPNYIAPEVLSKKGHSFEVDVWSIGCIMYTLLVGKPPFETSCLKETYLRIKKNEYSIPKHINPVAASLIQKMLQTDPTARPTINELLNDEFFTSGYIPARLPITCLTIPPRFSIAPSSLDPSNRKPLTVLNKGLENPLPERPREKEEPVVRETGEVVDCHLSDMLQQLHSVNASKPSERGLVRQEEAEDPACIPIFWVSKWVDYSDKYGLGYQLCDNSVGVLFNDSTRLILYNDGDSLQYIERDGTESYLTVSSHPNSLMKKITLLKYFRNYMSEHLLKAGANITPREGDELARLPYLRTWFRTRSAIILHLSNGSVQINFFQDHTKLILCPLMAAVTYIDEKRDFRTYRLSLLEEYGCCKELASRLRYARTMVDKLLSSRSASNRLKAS
mIDH1 inhibitor: human IDH1 R132H inhibition; O75874; IDH1-R132H enzyme, NADPH consumption, diaphorase/resazurin fluorescence; Potency, µM (doses to about 76.6 µM), for the others: at the highest dose activity change, negative = inhibition, actives largely listed as inhibitors; 0.093% of 390,000 active; AID 602179; also: potency is read from the fitted curve at half-maximal effect; % is scaled to controls: 0 for no effect and ±100 for the full control effect; nearly all actives have a fitted effect of over 65% in size
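IDH1-R132H (0.5 ug/mL) preincubated 30 min with compound, then NADPH (0.016 mM) and alpha-KG (2 mM) added; 80 min at RT, pH 7.5. Remaining NADPH coupled via diaphorase/resazurin to fluorescence (540/590 nm); concentration-response curves normalized to no-enzyme control.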
TrxR1 inh: rat TrxR1 inhibition; recombinant rTrxR1, NADPH fluorescence consumption, selenite substrate; Potency, µM (top dose mostly 114 µM), for inactives: top-dose activity change, negative = inhibition, most hits filed as inhibitors; 1% of 390,000 active; also: potency is read from the fitted curve at half-maximal effect; % is scaled to controls: 0 for no effect and ±100 for the full control effect; nearly all actives have a fitted effect of over 65% in size
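Rat TrxR1 (90 nM in the dispensed reagent) was pre-reduced with 400 uM NADPH for 5 min at room temperature, then incubated with compound for 15 min. After 400 uM selenite was added, NADPH fluorescence (Ex 340/Em 450 nm) was followed for 8 min.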
Sfp inh: blocks B. subtilis Sfp PPTase activity; Q9F4F7; Potency, µM, for the others: largest response in the series, negative = inhibition, actives largely listed as inhibitors; Biochemical Sfp PPTase activity, qHTS; AID 1490; 3.5% of 310,000 active;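 also: the enzyme is Sfp with the accession as filed and its product quenches rhodamine fluorescence; potency is read from the fitted curve at half-maximal effect; 0% = enzyme reaction without inhibitor and -100% = no enzyme wells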
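Fluorescence-quenching assay with 15 nM Sfp, 5 uM rhodamine-CoA and 12.5 uM BHQ-2-labelled ybbR peptide in pH 7.6 Hepes/MgCl2 buffer. Enzyme was pre-incubated with compound for 15 min at room temperature. Rate was taken from the 30-min fluorescence change (525/598 nm).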
TrxR1 substrate: rat thioredoxin reductase 1 substrate activity | O89049 | purified TrxR1 substrate turnover, NADPH consumption readout | Potency, µM (series often up to 114 µM), for inactives: at the highest dose activity change, negative = substrate turnover | 0.01% of 390,000 active | AID 588456; also: potency is read from the fitted curve at half-maximal effect; % is scaled to controls: 0 for no effect and ±100 for the full control effect; nearly all actives have a fitted effect of over 50% in size
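Rat TrxR1, dispensed at 90 nM, was prereduced with 400 uM NADPH (final) for 5 min at ~22 deg C, then incubated with compound 15 min before 400 uM selenite. A first-read NADPH fluorescence drop versus no-compound background flagged substrates.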
VDR inhibitor: vitamin D3 receptor (human) inhibition; P11473; VDR-SRC2-3 peptide fluorescence polarization, 2 h; Potency, µM, for inactives: max response, negative = inhibition, most hits filed as inhibitors; 0.93% of 400,000 active; AID 504847; also: potency is read from the fitted curve at half-maximal effect; % is scaled to controls: 0 for no effect and ±100 for the full control effect
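Two reagent solutions held at 4 deg C in the dark were dispensed, compounds pinned at 23 nl, and the mixture incubated 2 h at room temperature. Read-out: fluorescence polarization of VDR–SRC2-3 peptide binding.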
IDH1 autofl: interferes with resorufin fluorescence in IDH1 counter-screen. shares compounds with mIDH1 inhibitor. Resorufin detection reagent fluorescence interference, cell-free. inhibition of signal, % at 51.2 µM. 750 tested, under 10 active. AID 623980;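 also: 0% = wells with normal resorufin and full inhibition = wells lacking resorufin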
WT IDH1 inh: wild-type IDH1 (human) inhibition counterscreen; shares compounds with mIDH1 inhibitor; WT IDH1 enzyme, NADPH diaphorase/resazurin fluorescence; Potency, µM (doses to about 115 µM), for the others: at the top dose activity change, negative = inhibition, most hits filed as inhibitors; 9% of 750 active; AID 623995;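 also: potency is read from the fitted curve at half-maximal effect; 0% = full WT IDH1 enzyme control and full inhibition = no enzyme wells; nearly all actives have a fitted effect of over 55% in size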
mIDH1 confirm: confirmation of human mutant IDH1 inhibitors. shares compounds with mIDH1 inhibitor. 83% of 750 active. Potency, µM (top dose mostly 76.6 µM), inactives show at the highest dose activity change, negative = inhibition, actives largely listed as inhibitors. IDH1 R132H enzyme, NADPH diaphorase/resazurin fluorescence; also: potency is read from the fitted curve at half-maximal effect; nearly all actives have a fitted effect of over 50% in size
Numbers without * were called inactive; ? = inconclusive; . = no result given; [ ] = remark or other dose. Compounds with a hit are over-represented: about 5.2% of the library has one in this group of screens. Calls follow the shape of the dose curve; as a rule, active = well fitted curve in the direction sought with a large enough effect; inconclusive = small, poorly fitted or top-dose-only effect, or another doubt; inactive = no such curve, though single readings can be large; an effect the other way counts as inactive or inconclusive.

SMILES | PLK1 PBD block | mIDH1 inhibitor | TrxR1 inh | Sfp inh | TrxR1 substrate | VDR inhibitor | IDH1 autofl | WT IDH1 inh | mIDH1 confirm
CCC(C)NC(=O)CSc1nc2c(sc3ccccc32)c(=O)n1Cc1ccccc1Cl (stereo not drawn) | . | -11% | 16%[57.1 µM] | . | 4%[57.1 µM] | 5% | . | . | .
CCc1cccc(C)c1Nc1c(-c2ccc(N(C)C)cc2)nc2cnccn12 | . | 32µM* | 2% | . | -2% | -7% | -9 | -7% | 16µM*
Cc1onc(-c2ccccc2)c1-c1nnc(CN2CCN(S(=O)(=O)c3ccccc3F)CC2)o1 | -2% | 4% | -1% | . | -13% | -13% | . | . | .
Cc1ccc(C)c(NC(=O)Cc2coc3cc(C)cc(C)c23)c1 | . | 10% | -1% | . | -4% | 1% | . | . | .
Cn1c2ccccc2c(=O)c2c(=O)n(C3CCCCCC3)c(C3CCCCC3)nc21 | -11% | 9.3µM* | -6% | -2% | -17% | -19% | 4 | 14µM* | 2.8µM*
COc1cc(/C=C2\CC(C(C)(C)C)C/C(=C\c3cc(OC)c(OC)c(OC)c3)C2=O)cc(OC)c1OC (stereo not drawn) | 8% | 2% | 11% | -20% | -6% | -21% | . | . | .
O=c1[nH]c(/C=C/c2ccc([N+](=O)[O-])cc2)c([N+](=O)[O-])c(=O)[nH]1 | -5% | 46µM* | -14% | 0% | -10% | ? | 7 | -9% | 32µM*
CCOc1cc2nc(-c3ccc(OC)c(OC)c3)nc(N3CCOCC3)c2cc1OC | -3% | ? | -5% | 14% | 5% | 3% | -14 | -10% | 16µM*
CCn1c(=O)c2cc(C(=O)N(C)c3cc(C)ccc3OC)sc2c2ccccc21 | -20% | ? | 8% | -20% | -10% | -18% | -6 | 1% | 32µM*
Cc1ccc(C(=O)N2CCc3ccccc32)o1 | 1% | ? | -16% | -1% | -11% | 4% | 0 | 0% | 3%
Cc1ccc(N2C(=O)c3n[nH]c(C)c3C2c2ccc(C(C)C)cc2)cc1 (stereo not drawn) | . | ? | 7% | . | -2% | -14% | -11 | -16% | 28µM*
O=C(NCCc1nc2ccccc2n1CCCOc1ccc2ccccc2c1)C1CCCCC1 | . | . | 15% | . | 6%[0.0914 µM] | -17% | . | . | .
Cc1ccc2[nH]c(CSc3nnc(NC(=O)c4ccccc4C)s3)cc(=O)c2c1 | . | -4% | 12%[57.1 µM] | . | -2%[57.1 µM] | 9% | . | . | .
CC(=O)N1CCN(c2ccccc2NC(=O)c2ccc(-c3cccc([N+](=O)[O-])c3)o2)CC1 | -5% | ? | -7% | -6% | -1% | -22% | 2 | 2% | ?
CC(C)C[C@@H](CN1CCC[C@@H]1CN1C(=O)C(=O)NC[C@@H]1Cc1ccccc1)N1C[C@H](Cc2ccccc2)N(CC2CCCCCC2)C(=O)C1=O | -2% | 40µM* | 15% | . | 0% | -17% | 2 | 6% | 20µM*
COc1cc2cnc(-c3ccsc3)c(-c3ccc(F)cc3)c2cc1OC | 1% | ? | 11%[57.1 µM] | . | -6% | -17% | 1 | 8% | 25µM*
COc1ccc([C@]23Cc4ccccc4C(O2)C2=C(O3)C(=O)c3ccccc3C2=O)cc1 | . | . | . | 6% | . | . | . | . | .
CCc1ccccc1N(C)C(=O)c1cnc(N2CCOCC2)c2ccccc12 | . | 2% | 12%[57.1 µM] | . | -1%[57.1 µM] | 3% | . | . | .
Cc1cc(C)cc(N(C(=O)CCC(=O)Nc2cc(C)on2)C(C(=O)NC2CCCC2)c2ccco2)c1 (stereo not drawn) | -17% | ? | 6%[57.1 µM] | 8% | -1%[57.1 µM] | -18% | 3 | 13% | 25µM*
Cc1cc(C(=O)N2CCCC(N3CCN(Cc4ccc5c(c4)OCO5)CC3)C2)n[nH]1 (stereo not drawn) | -9% | -3% | 5% | 8% | -1% | -11% | . | . | .
CCC1=C2CC[C@H]3C(=O)N(c4ccccc4)C(=O)[C@H]3[C@H]2[C@@]2(Cc3ccccc3)C(=NCc3ccccc3)OC(=O)N2C1=O | . | . | . | 47% | . | . | . | . | .
COc1cc(O)c(C=NN2C(=O)CSC2=S)c(OC)c1 | -24% | -3% | . | . | . | . | . | . | .
CCOc1cc(C=C2C(=O)c3ccccc3C2=O)ccc1OCC(=O)Nc1ccc(C)cc1 | ? | ? | 17%[57.1 µM] | -5% | 12%[57.1 µM] | -14% | -4 | 7% | 16µM*
Cn1cc(S(=O)(=O)c2ccccc2)c(=O)c2cc(F)c(N3CCCCCC3)cc21 | . | 40µM* | 67% | . | 18% | 3% | 3 | 3% | 14µM*
CC(C)C#Cc1ccc2c(c1)O[C@@H](CN(C)C(=O)c1cnccn1)[C@@H](C)CN([C@@H](C)CO)S2(=O)=O | -2% | 0% | . | . | . | . | . | . | .
SMILES | PLK1 PBD block | mIDH1 inhibitor | TrxR1 inh | Sfp inh | TrxR1 substrate | VDR inhibitor | IDH1 autofl | WT IDH1 inh | mIDH1 confirm
O=P(CCCCCCCCCP(=O)(c1ccccc1)c1ccccc1)(c1ccccc1)c1ccccc1 | -4% | 33µM* | 5%[57.1 µM] | -31% | -5% | 2% | -9 | 1% | 22µM*
O=C(Nc1ccc(-n2nncc2-c2ccccc2)cc1)c1ccccc1 | . | . | -12% | . | -3% | -9% | . | . | .
CCOc1ccc(-n2cc(-c3ccccc3)c3c(NC4CCCC4)ncnc32)cc1 | . | ? | 3%[57.1 µM] | . | -2%[57.1 µM] | 10% | -4 | -2% | 10µM*
O=C(CSc1nnc(-c2cccs2)o1)Nc1cccc(C(F)(F)F)c1 | . | 11% | 0% | . | -7% | -1% | . | . | .
C[C@@]12CC(=O)C3=C(CCCC3=O)N1CCc1ccccc12 | . | . | . | 13% | . | -4% | . | . | .
CCCCn1c(-c2ccc(C)cc2)c(C)n2c3c(=O)n(C)c(=O)n(C)c3nc12 | . | ? | -18%[57.1 µM] | . | -11%[57.1 µM] | 8% | -8 | -16% | 11µM*
O=C(COc1ccccc1-c1ccccc1)NCCN1C(=O)S/C(=C\c2cccnc2)C1=O | -13% | 46µM* | -15% | 3% | -1% | -13% | -3 | -11% | 28µM*
